Laboratory results published in PubChem BioAssay AID485297 (National Center for Advancing Translational Sciences (NCATS), 2010).
Out of some 320,000 compounds screened, about 9,100 (2.8%) were called active. Not shown: some 3% with an inconclusive outcome. The call rests on the fitted dose curve; in most records, active means well fitted activation curve with a large enough effect; inconclusive means small, poorly fitted or top-dose-only effect; inactive means no such curve, though single readings can be large or run the other way. The full list was thinned out, with actives kept by preference.

Test: qHTS Assay for Rab9 Promoter Activators; further: nearly all actives have a fitted effect of over 60% in size; on activation, negative = inhibition: % of control where 0% means no effect
Settings: Huh7 Rab9 promoter-luciferase reporter, luminescence, 24 h; series mostly up to 9.22 µM; activation, negative = inhibition: at the top concentration
In short: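 Quantitative HTS format; Huh7 Rab9-luciferase reporter cells (1500/well) receive compound 2 h post-plating, incubate 24 h at 37 °C, then get luciferase reagent for 10 min before luminescence reading.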
Potency means the concentration at half of the fitted maximal effect.

activation, negative = inhibition, inactive:
CCCN(CC(=O)Nc1ccccc1C)C(=O)c1ccc2[nH]c3c(c2c1)CC(C)CC3 (centres undefined) 1.6%
O=C(CN1C(=O)NC2(CCOc3ccccc32)C1=O)NCc1ccc(F)cc1 (centres undefined) -0.457%
C(=N/Nc1cc(N2CCOCC2)nc(N2CCOCC2)n1)/c1ccccc1 -0.95%
CCNC(=O)c1cccc(NC(=O)C2CC(=O)N(CCc3ccccc3)C2)c1 (centres undefined) -5.09%
Cc1cc(F)ccc1S(=O)(=O)Nc1ccc(C(=O)N(C)Cc2ccco2)cc1 0.153%
OCCC1CN(Cc2cccn2-c2nccs2)CCN1CCc1ccccc1 (centres undefined) -10.8%
Cc1cnc(NC(=O)C2CCCC2)s1 2.21%
CC(OC(=O)CN1C(=O)c2ccccc2C1=O)C(=O)c1ccccc1 (centres undefined) -0.0549%
COc1ccc(-c2nnc(SC(C)C(=O)NC3CC3)o2)cc1 (centres undefined) 3.52%
O=C(COC(=O)Cn1[nH]c(=O)c2ccccc2c1=O)Nc1ncc(Cl)cc1Cl -0.89%
CN(C)c1nc(-c2cccnc2)nc(-c2ccc(Cl)cc2)c1C#N 3.11%
CCCCC(CC)C(=O)Nc1ccc(Cl)cn1 (centres undefined) -2.96%
COc1ccc(C(=O)Nc2ccc(N3CCC(C)CC3)cc2)cc1Br 0.157%
CCN(CC)c1ccc(NC(=O)c2ccc(Cl)nc2)cc1 -25.6%
O=C(COC(=O)c1ccccc1Cl)NC1CCCCCCC1 -4.83%
O=C(CSC(=S)N1CCOCC1)c1cc(Br)cc(Br)c1O 6.93%
CC(NC(=O)COC(=O)c1cc(=O)[nH]c2ccccc12)c1ccccc1 (centres undefined) -0.707%
O=C(Nc1ccc(S(=O)(=O)N2CCCC2)cc1Cl)C1=COCCO1 2.73%
CN(c1ccc(O)cc1)c1nc(-c2cccnc2)cs1 2.25%
O=C(CN1CCN(S(=O)(=O)c2cccc(Cl)c2)CC1)N1CCCCC1 -2.8%
CC(C)c1ccc(/C=C/C(=O)NNC(=O)c2cccnc2)cc1 -7.13%
CCOC(=O)C(C)N(c1ccccc1Cl)S(C)(=O)=O (centres undefined) -1.61%
CCCCCN(C(=O)CCC(=O)OCC(=O)NCc1ccc(OC)cc1)c1c(N)n(CCCC)c(=O)[nH]c1=O -0.822%
CSc1ccc(Cl)c(C(=O)OCC(=O)N2CCNC2=O)c1 -0.409%
Cc1nc2ccc(NC(=O)C(F)(F)F)cc2o1 1.46%
O=C(/C=C\c1cn(-c2ccccc2)nc1-c1cccs1)N1CCOCC1 -2.01%
CC(C)(CNC(=O)CNC(=O)C1CCCCC1)N1CCOCC1 1.12%
O=C(CN1CCCCCC1)Nc1ccc(Br)cc1[N+](=O)[O-] 2.95%
Cc1ccc(CSc2ccc(S(=O)(=O)N3CCCCC3)cn2)cc1 -3.41%
CC1CC(C)CN(C(=O)COC(=O)c2ccc3ncsc3c2)C1 (centres undefined) -5.2%
Cc1cccc(CSc2nnc(NC(=O)CSc3nnc(C)s3)s2)c1 0.771%
O=C(Nc1ccc(Cl)cc1)Nc1nnc(/C=C/c2ccccc2)s1 -6.47%
COc1ccc([C@H]2CC(=O)C=C(c3ccc(OC(F)(F)F)cc3)C2)cc1OC -6.96%
CN(CC(=O)NCc1ccc2c(c1)OCO2)CC(=O)Nc1ccc(F)c(F)c1F -0.0955%
Cc1ccc2[nH]cc(CCCN3C(=O)c4ccccc4C3=O)c2c1 -0.334%
O=C(c1cn(-c2ccccc2)nc1-c1cccnc1)N1CCN(S(=O)(=O)c2ccccc2F)CC1 0.673%
COc1cccc(CC(=O)Nc2nc(-c3ccc(OC)c(OC)c3)cs2)c1 -3.51%
CCc1ccc(OCC(=O)OCC(=O)c2c(N)n(C)c(=O)n(C)c2=O)cc1 -0.827%
Clc1ccc(-c2ncc3ccccn23)c(Cl)c1 -3.01%
CCc1nnc(NC(=O)C2CCN(C(=O)c3ccccc3C)CC2)s1 -6.02%
NC(=O)CSc1nnc(NC(=O)c2ccc(Br)o2)s1 15.8%
O=C(Nc1ccc(C(F)(F)F)cc1)c1cccc(-n2cnnn2)c1 0.871%
Cc1cccc(-c2oc3ccc(-c4ccc5c(c4)OCO5)cc3c2C#Cc2cncn2C)c1 -5.09%
CCc1ccc(NC(=O)Cn2nnc(C(=O)NCc3ccc4c(c3)OCO4)c2N)cc1 -9.68%
CCn1nc(C(=O)Nc2ccc(N3CCOCC3)cc2)c2ccccc2c1=O 1.14%
O=C(Nc1cccc(CCc2ccccn2)c1)c1ccc(Cl)cc1 -8.69%
CC(C)N(C(=O)CSc1nnc(NC2CC2)s1)c1ccccc1 -5.19%
Cc1[nH][nH]c(=O)c1N=Nc1ccccc1 12%
O=C(/C=C/c1ccc(Cl)cc1)Nc1ccc(S(=O)(=O)Nc2ncccn2)cc1 -0.0735%
CCCc1cc(C(=O)Nc2ccc(C(=O)OC)cc2)cs1 24.7%
COc1ccc2[nH]c(C(=O)Nc3ccccc3Cl)cc2c1 -0.505%
CCCc1nnc(NC(=O)c2cc(OC)cc(OC)c2)s1 4.08%
O=C(NCCN1CCOCC1)c1cccc(S(=O)(=O)Nc2ccc(F)cc2)c1 -3.93%
COc1ccc(NC(=O)COC(=O)c2n[nH]c3ccccc23)c(OC)c1 3.04%
Cn1c(CC(=O)NNC(=O)c2ccccc2F)nc2ccccc21 -10.1%
COc1ccccc1-c1oc2ccccc2c1C#CCCCCO -1.32%
CCOc1ccc(NC(=O)COC(=O)C2CCC(=O)N2)c([N+](=O)[O-])c1 (centres undefined) 6.59%
O=C(C[n+]1cc(Br)cc2ccccc21)c1ccc(F)cc1 -0.744%
Cc1sc2ncnc(N3CCC(C(=O)Nc4ccc(F)cc4Cl)CC3)c2c1C -1.62%
Clc1ccc(-n2nnnc2-c2cnc(-c3ccccn3)nc2-c2cccs2)cc1 0.51%
COc1ccccc1N1CCN(C(=O)C(=O)N/N=C/c2ccccc2F)CC1 -6.38%
Cn1c(N)c(C(=O)COC(=O)/C=C/c2cccc(C(F)(F)F)c2)c(=O)n(C)c1=O -0.132%
CCCCn1c(N)c(N(CCC(C)C)C(=O)COC(=O)c2ccc(CC)cc2)c(=O)[nH]c1=O -0.386%
Cc1ccc(OS(=O)Nc2cccc3nccnc23)cc1 (centres undefined) 7.91%
Cc1ccc(C(=O)Nc2ncccc2C)cc1S(=O)(=O)N1CCOCC1 -2.03%
COc1ccc(C2=NN(c3nc4ccccc4s3)C(=O)C2)cc1 -1.35%
CCOc1ccc(C(=O)Nc2ccc(S(=O)(=O)Nc3cc(C)on3)cc2)cc1 0.575%
Cc1noc(C)c1C(=O)Nc1ccccn1 -0.886%
COc1ccc(-c2cc(C(=O)NCCCN3CCOCC3)no2)cc1 -0.694%
COc1ccc(NC(=O)CC2COc3ccccc3O2)c(OC)c1 (centres undefined) 5.83%
CCOc1ccc(C(C)NC(=O)CN2C(=O)NC3(CCCCC3)C2=O)cc1OCC (centres undefined) -4.04%
CCC(=O)Nc1ccc(C(=O)Nc2cc(C)on2)cc1 26.5%
Cc1ccc(C)c(OCC(=O)NNC(=O)C2CCC2)c1 -2.73%
CN1CCN(c2ccc(NC(=O)c3ccc4c(c3)[nH]c(=O)n4Cc3ccc(F)cc3)cc2)CC1 -10.7%
COc1ccc2c(c1OC)C(=O)OC2Nc1nc(-c2ccccc2)cs1 (centres undefined) -18.4%
N#CC1(NC(=O)COC(=O)CCN=C2NS(=O)(=O)c3ccccc32)CCCCC1 3.55%
CCOC(=O)c1cc(-c2ccccc2C)n(Cc2cc(C)no2)n1 -3.28%
COC(=O)c1ccc(COC(=O)CNC(=O)c2cccc(OC)c2)o1 -1.88%
C=CCn1c(Oc2ccc(C(=O)OC)cc2)nc2c1c(=O)n(C)c(=O)n2C -9.97%
O=C(NCc1ccncc1)c1cccc(NS(=O)(=O)c2ccc(F)c(F)c2)c1 -4.59%
CCOc1ncccc1C(=O)OCC(=O)N1c2ccccc2CC1C (centres undefined) 0.841%
COc1ccc(C[C@H](C(=O)O)N2C(=O)c3ccc(C(=O)O)cc3C2=O)cc1 -0.624%
CCCN(CC(=O)NC(=O)NC1CCCCC1)CC(=O)Nc1cc(Cl)ccc1Cl 1.65%
Cc1cc(NC(=O)CSc2nc(C(C)C)nc3sc4c(c23)CCC(C)C4)no1 (centres undefined) -1.16%
CCCCN(C(=O)c1ccc2ccccc2c1)c1c(N)n(CCCC)c(=O)[nH]c1=O -2.5%
CN(C)c1ccnc(Nc2ccc(F)cc2)c1C#N 0.525%
COc1ccc(CN(Cc2ccco2)S(=O)(=O)c2ccc(S(=O)(=O)N3CCCC3)cc2)cc1 -0.878%
CCc1nc(SCC(=O)NNC(=O)c2ccc(C)cc2)c2ccccc2n1 -0.467%

Potency, active:
COc1cc(/C=N/O)ccc1OCc1ccc([N+](=O)[O-])cc1 2000 nM
Nc1c(C(=O)c2cccs2)sc2nsc(SCCN3CCCCC3)c12 2510 nM
FC(F)(F)c1ccnc(Oc2ccc(C3=NCCS3)cc2)c1 708 nM
COc1ccc2c(Cl)c(C(=O)NCc3ccco3)sc2c1 3160 nM
Cn1c(-c2ccc(C(F)(F)F)cc2)cc2onc(-c3ccccc3)c2c1=O 447 nM
COc1ccc(-c2nc3n(c2Br)CCC3)cc1 2510 nM
CCOC(=O)c1ccc(-c2ccc(C(=O)Nc3cccnc3)o2)cc1 2240 nM
CSc1ccccc1-c1nnc(-c2ccc(Cl)cc2)o1 3980 nM
O=C(Nc1ccc(F)cc1)c1cc2c(s1)CCCC2 1260 nM
Cc1csc(NC(=O)C2=COCCO2)n1 3550 nM
CC(C)C(=O)Nc1cccc(C(=O)Nc2ccc3c(c2)OCO3)c1 1120 nM
c1ccc(CSc2nnc(-c3ccco3)n2Cc2ccccc2)cc1 3550 nM
COc1ccc(/C=N/Nc2ccccc2C(=O)O)cc1 89.1 nM
CC1CCCN(S(=O)(=O)c2ccc(C(=O)Nc3nnc(-c4ccncc4)o3)cc2)C1 (centres undefined) 1410 nM
COC(=O)c1ccc(/C=N/N2C(C)CCCC2C)cc1 (centres undefined) 2240 nM
COc1ccc(CNC(=O)c2ccc3oc(C(C)C)nc3c2)cc1 2820 nM
C=CCNc1cnn(-c2ccc(C)cc2)c(=O)c1Cl 3550 nM
O=C(Nc1ccc(C2CC2(Cl)Cl)cc1)c1cccc([N+](=O)[O-])c1 (centres undefined) 3980 nM
CC(=O)Nc1cccc(-c2cnc3ccccc3n2)c1 3980 nM
CCCCSc1nc2ccccc2[nH]1 2000 nM
COc1ccc(NC(=O)C2COc3ccccc3O2)cc1 (centres undefined) 3160 nM
